Measured values from PubChem BioAssay (Tox21).
Unmarked numbers belong to inactive results. Results filed as inconclusive are left out. Where a call stands in place of a potency, no number is given. The source made the active and inactive calls. Unless noted, calls come from the whole dose curve; as a rule, active = well fitted curve in the direction sought with a large enough effect in the repeat runs; inconclusive = weak or mixed curves; inactive = no such curve, though single readings can be large; an effect the other way counts as inactive or inconclusive.

Legend:
[1] = qHTS assay to identify small molecule agonists of H2AX (AID 1224845; active = well fitted activation curve with a large enough effect in the signal ratio in the repeat runs, not every such curve was filed as active; the % refers to the signal ratio)
Outline: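 Phospho-H2AX Ser139 measured by HTRF (ex 320 nm; em 665 and 620 nm) after 24 hr antibody incubation. Compounds, 15 concentrations, 0.76% DMSO, were applied to CHO-K1 cells for 3hr at 37C before lysis.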

[2] = qHTS assay to identify small molecule agonists of the hypoxia (HIF-1) signaling pathway (AID 1224846; active = well fitted activation curve with a large enough effect in the signal ratio in the repeat runs, not every such curve was filed as active; the % refers to the signal ratio)
Outline: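 A low-serum medium (0.5% dialyzed FBS) holding 2,000 HRE-bla ME-180 cells per well is preincubated for 5 hrs, dosed with compounds by pintool, and kept a further 17 hrs at 37C, 5% CO2 before CCF4-AM FRET detection of beta-lactamase.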

[3] = qHTS assay to identify small molecule agonists of H2AX - cell viability counter screen (AID 1224847; calls by dose curve; note: top concentration of the series differs between compounds; nearly all actives have a fitted effect of over 30% in size)
Outline: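 Compounds tested at 15 concentrations were incubated 3 hr at 37C with wild-type CHO-K1 cells; cellular ATP-based luminescence (CellTiter-Glo) indicated viability.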

[4] = qHTS assay to identify small molecule antagonists of the estrogen related receptor (ERR) signaling pathway from Tox21 library (AID 1224848); note: nearly all actives have a fitted effect of over 50% in size; note: potency is the fitted concentration of half-maximal effect
Outline: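 Reading was by luminescence 30 min after ONE-Glo addition. Before that, ERR cells at 2,000 per well had rested 6 h at 37 C/5% CO2 and then received pin-tooled compounds in DMSO for 18 h at 37 C.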

[5] = qHTS assay to identify small molecule agonists of the estrogen related receptor (ERR) signaling pathway from Tox21 library (AID 1224849; calls by dose curve; note: nearly all actives have a fitted effect of over 15% in size); settings: ERR reporter cell line, ONE-Glo luciferase, 18 h; at 92.4 µM (top of the series) unless noted
Outline: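 Screening used an NTP-provided ERR luciferase cell line. Compounds in DMSO were added 6 h after seeding and left 18 h at 37 C before a 30 min ONE-Glo step and luminescence reading.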

[6] = qHTS RealTime-Glo MT Cell Viability Assay in HepG2 cells - 24 hour (AID 1224867); note: nearly all actives have a fitted effect of over 50% in size
Outline: (§1)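 Compound treatment began 5 h after plating HepG2 cells (600/well) with NanoLuc luciferase and prosubstrate. Plates stayed at 37 C for 40 h; luminescence was captured at six time points, 0 h through 40 h.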

[7] = A CellTox Green Cytotoxicity Assay to monitor cytotoxicity in HEK293 cells - 0 hour (AID 1224869); note: nearly all actives have a fitted effect of over 50% in size
Outline: (§2)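 Fluorescence intensity, read at 0, 8, 16, 24, 32 and 40 h of compound treatment, reflected dye binding to DNA of dead HEK293 cells; compounds (23 nL, DMSO) were added 5 h after plating cells with reagent.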

[8] = qHTS RealTime-Glo MT Cell Viability Assay in HepG2 cells - 40 hour (AID 1224870); note: nearly all actives have a fitted effect of over 50% in size
Outline: (§3)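 Real-time viability: cells seeded at 600 per well together with NanoLuc and cell-permeant prosubstrate, compounds added after 5 h incubation. Luminescence tracked at 0, 8, 16, 24, 32 and 40 h of exposure.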

[9] = A CellTox Green Cytotoxicity Assay to monitor cytotoxicity in HEK293 cells - 40 hour (AID 1224871); note: nearly all actives have a fitted effect of over 45% in size
Outline: as §2

[10] = qHTS RealTime-Glo MT Cell Viability Assay in HEK293 cells - 16 hour (AID 1224872)
Outline: (§4)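 Quantitative high-throughput screen of the Tox21 10K library in HEK293: cells and RealTime-Glo reagents plated together, compound added at 5 h, luminescence monitored through 40 h at 37 C.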

[11] = qHTS RealTime-Glo MT Cell Viability Assay in HepG2 cells - 8 hour (AID 1224873); note: nearly all actives have a fitted effect of over 55% in size
Outline: as §3

[12] = A CellTox Green Cytotoxicity Assay to monitor cytotoxicity in HEK293 cells - 24 hour (AID 1224875); note: nearly all actives have a fitted effect of over 45% in size
Outline: as §2

[13] = qHTS RealTime-Glo MT Cell Viability Assay in HepG2 cells - 32 hour (AID 1224877); note: nearly all actives have a fitted effect of over 55% in size
Outline: as §1

[14] = A CellTox Green Cytotoxicity Assay to monitor cytotoxicity in HepG2 cells - 24 hour (AID 1224878); note: nearly all actives have a fitted effect of over 45% in size; note: potency is the fitted concentration of half-maximal effect
Outline: (§5)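 Using 1536-well format, dye-containing HepG2 suspension was seeded, allowed 5 h at 37 C/5% CO2, dosed by pintool with compounds, positive and negative controls, and imaged for fluorescence across 40 h.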

[15] = A CellTox Green Cytotoxicity Assay to monitor cytotoxicity in HepG2 cells - 40 hour (AID 1224879); note: nearly all actives have a fitted effect of over 40% in size; note: potency is the fitted concentration of half-maximal effect
Outline: as §5

[16] = qHTS RealTime-Glo MT Cell Viability Assay in HEK293 cells - 0 hour (AID 1224880); note: nearly all actives have a fitted effect of over 45% in size; note: potency is the fitted concentration of half-maximal effect
Outline: (§6)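 Viable HEK293 cells reduce a cell-permeant prosubstrate; the product diffuses out and is consumed by NanoLuc in the medium to give light. Compounds went in after a 5 h incubation and plates were read over the treatment course.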

[17] = A CellTox Green Cytotoxicity Assay to monitor cytotoxicity in HEK293 cells - 32 hour (AID 1224881); note: nearly all actives have a fitted effect of over 40% in size
Outline: as §2

[18] = A CellTox Green Cytotoxicity Assay to monitor cytotoxicity in HepG2 cells - 16 hour (AID 1224876); note: nearly all actives have a fitted effect of over 45% in size
Outline: as §5

[19] = qHTS RealTime-Glo MT Cell Viability Assay in HEK293 cells - 32 hour (AID 1224868)
Outline: as §4

[20] = qHTS RealTime-Glo MT Cell Viability Assay in HEK293 cells - 40 hour (AID 1224874); settings: RealTime-Glo luminescence; max response: hits give low values; note: nearly all actives have a fitted effect of over 50% in size
Outline: as §6

Row | SMILES | Potency [1] | Potency [2] | Potency [3] | Potency [4] | activity change, positive = activation [5] | Potency [6] | Potency [7] | Potency [8] | Potency [9] | Potency [10] | Potency [11] | Potency [12] | Potency [13] | Potency [14] | Potency [15] | Potency [16] | Potency [17] | Potency [18] | Potency [19] | max response [20]
1 | CN(C)CCOC(c1ccccc1)c1ccc(Br)cc1 (centres undefined) | inactive | inactive | inactive | inactive | -2.31% [at 42.5 µM] | inactive | inactive | inactive | inactive | inactive | inactive | inactive | inactive | 23.9 µM (active) | 23.9 µM (active) | inactive | inactive | – | – | –
2 | CC(C)(O)c1ccc(CNC(=O)c2cccnc2Oc2ccc(F)cc2)cc1 | inactive | inactive | inactive | 30.6 µM (active) | -45% | inactive | inactive | inactive | inactive | – | inactive | inactive | inactive | inactive | inactive | inactive | inactive | inactive | – | –
3 | COCCCN1CCC(NC(=O)c2cc(Cl)c(N)c3c2OCC3)CC1 | inactive | inactive | inactive | inactive | 5.44% [at 42.5 µM] | inactive | inactive | inactive | inactive | inactive | inactive | inactive | inactive | inactive | inactive | inactive | inactive | inactive | inactive | -14%
4 | ClCCOCCOCCCl | inactive | inactive | inactive | inactive | 2.88% | inactive | inactive | inactive | inactive | inactive | inactive | – | inactive | – | – | inactive | inactive | – | inactive | 5.38%
5 | CCCCCC[C@@H](O)C/C=C\CCCCCCCC(=O)OC | inactive | inactive | inactive | inactive | 3.83% | inactive | inactive | inactive | inactive | inactive | inactive | inactive | inactive | inactive | inactive | inactive | inactive | inactive | inactive | 0.122%
6 | Cc1c(N)cccc1[N+](=O)[O-] | inactive | inactive | inactive | inactive | -14.7% | inactive | inactive | inactive | inactive | inactive | inactive | inactive | inactive | inactive | inactive | inactive | inactive | – | inactive | -13.1%
7 | CCOC(=O)C(O)c1ccccc1 (centres undefined) | inactive | inactive | inactive | inactive | 3.78% [at 42.5 µM] | inactive | inactive | inactive | inactive | inactive | inactive | – | inactive | inactive | inactive | inactive | inactive | – | inactive | 4.49%
8 | COc1ccc(C(=O)N2CCN(CC(=O)N3CCOCC3)CC2)cc1 | inactive | inactive | inactive | inactive | 4.84% [at 42.5 µM] | – | inactive | inactive | inactive | inactive | inactive | inactive | inactive | inactive | inactive | inactive | inactive | inactive | inactive | 2.37%
9 | CCc1cc(C2=C(C(=O)O)N(c3ccccc3C(F)(F)F)S(=O)(=O)c3ccccc32)cc2c1OCO2 | inactive | inactive | inactive | 24.1 µM (active) | -39.9% | inactive | inactive | inactive | inactive | inactive | inactive | inactive | inactive | inactive | inactive | 43.1 µM (active) | inactive | inactive | inactive | -24.9%
10 | Nc1cccc([N+](=O)[O-])c1 | inactive | inactive | inactive | inactive | -5.85% | inactive | inactive | inactive | inactive | inactive | inactive | inactive | inactive | inactive | inactive | inactive | inactive | inactive | inactive | 1.66%
11 | Nc1ccc([N+](=O)[O-])c(C(F)(F)F)c1 | inactive | inactive | inactive | inactive | -17.3% [at 42.5 µM] | inactive | inactive | inactive | inactive | inactive | inactive | inactive | inactive | inactive | inactive | inactive | inactive | inactive | inactive | -6.2%
12 | CC(COCCO)OCCO (centres undefined) | inactive | inactive | inactive | inactive | 0.277% | – | inactive | inactive | inactive | inactive | inactive | inactive | inactive | inactive | inactive | inactive | inactive | – | inactive | 4.24%
